In PubChem BioAssay (NCI):
Compounds without any hit were thinned out: in the full panel of roughly 79,000, 15% have a hit. The source made the active and inactive calls. Rule as the data show it: active = growth inhibition above about 70%; inactive = the rest. Where a SMILES comes first, the peptide text is derived from it. The star is where a group is joined. Boc = CC(C)(C)OC(=O)*

How the values were obtained:
[1] = NCI Yeast Anticancer Drug Screen. Data for the rad50 strain (AID 155);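 also: 0% = growth of vehicle-only cultures of the same strain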; details: S. cerevisiae rad50 strain growth inhibition; at 50.0 µM; hits give high values
Method in brief: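 Inhibition values express reduced yeast growth in compound-treated cultures relative to vehicle-treated controls.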

[2] = NCI Yeast Anticancer Drug Screen. Data for the mec2-1 strain (AID 157); details: S. cerevisiae mec2-1 strain, at 50.0 µM, hits give high values
Method in brief: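 Mutant yeast (mec2-1) grown with compound; growth inhibition relative to vehicle control reported.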

[3] = NCI Yeast Anticancer Drug Screen. Data for the sgs1 mgt1 strain (AID 161);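 also: 0% = growth of cultures given vehicle only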; details: S. cerevisiae sgs1 mgt1 strain, at 50.0 µM, hits give high values
Method in brief: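 Percent growth inhibition was derived by comparing compound-exposed mutant yeast with vehicle-exposed cultures. The strain carries alterations in DNA damage repair.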

[4] = NCI Yeast Anticancer Drug Screen. Data for the cln2 rad14 strain (AID 165);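 also: 0% = growth equal to vehicle treated cultures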; details: S. cerevisiae cln2 rad14 strain, at 50.0 µM, hits give high values
Method in brief: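 Readout is yeast growth inhibition versus vehicle-treated controls, using a strain with cln2 and rad14 alterations exposed to compound.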

[5] = NCI Yeast Anticancer Drug Screen. Data for the bub3 strain (AID 167); details: S. cerevisiae bub3 mutant strain, at 50.0 µM, hits give high values
Method in brief: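 Steps: expose the mutant yeast strain to compound; grow alongside vehicle-treated cultures; measure growth; express inhibition against the vehicle cultures.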

[6] = NCI Yeast Anticancer Drug Screen. Data for the mlh1 rad18 strain (AID 175); details: S. cerevisiae mlh1 rad18 strain growth inhibition; at 50.0 µM; hits give high values
Method in brief: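 Genetically defined yeast (DNA repair-deficient) exposed to compounds; growth inhibition determined relative to vehicle.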

Structure (SMILES)	growth inhibition [1]	growth inhibition [2]	growth inhibition [3]	growth inhibition [4]	growth inhibition [5]	growth inhibition [6]
O=[N+]([O-])c1cc(Br)ccc1N1CCCCC1	-3.15% (inactive)	-3.55% (inactive)	2.25% (inactive)	-18.1% (inactive)	17.9% (inactive)	-20.8% (inactive)
CC/C(=C\c1ccccc1OC)c1ccncc1	14.2% (inactive)	-0.1% (inactive)	30.4% (inactive)	12.2% (inactive)	36.6% (inactive)	1.55% (inactive)
CC(C)C(NC(=O)OC(C)(C)C)C(=O)N1CCCC1C(=O)O (stereo not drawn) (Boc-Val-Pro-OH; configuration not given here)	11.8% (inactive)	-1.5% (inactive)	18% (inactive)	3.3% (inactive)	2.3% (inactive)	5.65% (inactive)
O=C(O)c1ccc2ccccc2c1C(=O)c1ccc(F)cc1	10.1% (inactive)	-1.6% (inactive)	17.9% (inactive)	18.3% (inactive)	20.3% (inactive)	3.1% (inactive)
CC1=CCCC(C)(C)C1/C=C\C(C)=N\Nc1ccc([N+](=O)[O-])cc1[N+](=O)[O-] (centres undefined)	0.55% (inactive)	-3.3% (inactive)	-12.3% (inactive)	-33.9% (inactive)	-0.15% (inactive)	6.3% (inactive)
COc1ccc(C[C@@H]2Cc3cc(OC)c(OC)cc3CN2C)cc1	27.4% (inactive)	4.6% (inactive)	19.6% (inactive)	5.65% (inactive)	10.9% (inactive)	21.4% (inactive)
[B]C(=O)NC(CC(C)C)C(=O)NCC(=O)NC1c2ccsc2C(=O)C1O (centres undefined) (tested in a mixture with another compound)	-23.5% (inactive)	3.95% (inactive)	-23.8% (inactive)	-8.45% (inactive)	0% (inactive)	2.05% (inactive)
O=[N+]([O-])c1cc(Br)c(F)cc1F	-22.2% (inactive)	4.85% (inactive)	-5.2% (inactive)	-32.2% (inactive)	-2.55% (inactive)	31.1% (inactive)
COc1cc2c(cc1OCc1ccccc1)NC(=O)C2	0.5% (inactive)	20.2% (inactive)	12.8% (inactive)	-7.85% (inactive)	-18.9% (inactive)	-7% (inactive)
CCOc1c(OC)cc(-c2nc3n(n2)C(=O)C(CC)S3)cc1OC (centres undefined)	-15.6% (inactive)	-17.4% (inactive)	-41.3% (inactive)	-4.85% (inactive)	-3.65% (inactive)	-4.2% (inactive)
CN(C(=O)C1(C(=O)C=[N+]=[N-])CC1)c1ccccc1	-3.8% (inactive)	-4.4% (inactive)	-14.8% (inactive)	1.3% (inactive)	-2.55% (inactive)	7.3% (inactive)
O=C(N/N=C/c1ccccc1[O-])c1ccccc1O.O=C(N/N=C/c1ccccc1[O-])c1ccccc1O.[Fe+2]	6.45% (inactive)	-10.1% (inactive)	-1.5% (inactive)	19.3% (inactive)	-19.6% (inactive)	9.5% (inactive)
CCCC(O)CNCc1ccc2ncccc2c1 (centres undefined)	-20.4% (inactive)	-4.2% (inactive)	2.1% (inactive)	-66.8% (inactive)	-4.35% (inactive)	-23.4% (inactive)
CC(C)CCC(C)(C)COC(=O)c1ccc([N+](=O)[O-])cc1 (tested in a mixture with another compound)	36.5% (inactive)	15.1% (inactive)	43.4% (inactive)	-2.25% (inactive)	2.15% (inactive)	29.3% (inactive)
C1C[OH+]CCNCC[OH+]CC[OH+]CCN1.[Cl-].[Pt+4]	-14.5% (inactive)	-29.2% (inactive)	1.55% (inactive)	-9.05% (inactive)	3.5% (inactive)	-16.2% (inactive)
c1ccc(-c2nc3c(N4CCOCC4)ncnc3o2)cc1	-3.25% (inactive)	-4.65% (inactive)	7.95% (inactive)	-2.55% (inactive)	-4.8% (inactive)	2.75% (inactive)
CCC(C)[N-]c1cccc[n+]1[O-].CCC(C)[N-]c1cccc[n+]1[O-].[Cu+2] (centres undefined)	8.3% (inactive)	-3.9% (inactive)	-9.8% (inactive)	-2% (inactive)	-18.3% (inactive)	-18.4% (inactive)
ClC/C(=N\N1CCCCCC1)c1ccccc1	-7.8% (inactive)	-4.05% (inactive)	-4.75% (inactive)	-10.2% (inactive)	-1.6% (inactive)	2.2% (inactive)
COC(=O)C1(CC(=O)c2ccncc2)NC(=S)NC(=O)C1C#N (centres undefined)	2% (inactive)	-11.8% (inactive)	-19.1% (inactive)	-22.4% (inactive)	-22.8% (inactive)	-5.75% (inactive)
Cc1c([N+](=O)[O-])cc(C(C)(C)C)c(OC(=S)N(C)C)c1[N+](=O)[O-]	26.9% (inactive)	23.4% (inactive)	-1.75% (inactive)	18% (inactive)	14.7% (inactive)	0.7% (inactive)

Structure (SMILES)	growth inhibition [1]	growth inhibition [2]	growth inhibition [3]	growth inhibition [4]	growth inhibition [5]	growth inhibition [6]
CC[N+](C)(C)c1ccc(/C=C(/C#N)C(=O)OC)cc1	7.55% (inactive)	9.8% (inactive)	12.8% (inactive)	11.2% (inactive)	-1.2% (inactive)	-1.55% (inactive)
CCC1(C)CC(C)(C)c2cc(C(C)=O)c(C)cc21 (centres undefined)	8.1% (inactive)	-1.05% (inactive)	-4.7% (inactive)	-29.5% (inactive)	11.3% (inactive)	4.15% (inactive)
O=C1c2ccccc2C(=O)N1c1ccccc1Cl	4.45% (inactive)	-11% (inactive)	27.8% (inactive)	-111% (inactive)	39% (inactive)	19.7% (inactive)
O=C(Nc1cccc2ccccc12)O/N=C/c1ccccn1	-9.3% (inactive)	-3.4% (inactive)	-11.4% (inactive)	39.3% (inactive)	-7% (inactive)	-1.7% (inactive)
C/C(CCc1ccccc1)=N/Nc1ccc([N+](=O)[O-])cc1[N+](=O)[O-]	0.65% (inactive)	-4.75% (inactive)	10.2% (inactive)	0.05% (inactive)	13.4% (inactive)	-4.55% (inactive)
CCCCCCC(=O)/C=C/c1ccccc1Cl	-12.2% (inactive)	-29.6% (inactive)	-1.35% (inactive)	10.3% (inactive)	15.1% (inactive)	10.1% (inactive)
CC(C)C1NC(=O)c2ccccc2S1 (centres undefined)	27.8% (inactive)	-15.9% (inactive)	-3.55% (inactive)	26.1% (inactive)	10.7% (inactive)	44% (inactive)
COc1ccc(C(=O)N/N=C/c2ccccc2Cl)cc1	1% (inactive)	0.45% (inactive)	19.1% (inactive)	-10.6% (inactive)	19.4% (inactive)	18.4% (inactive)
CC(=O)Nc1ccc(N(C)C)c(C)c1	-6.65% (inactive)	-7.55% (inactive)	-1.85% (inactive)	-7.75% (inactive)	12.9% (inactive)	-10.2% (inactive)
COc1nc(NC2OC(CO)C(O)C(O)C2O)cc(=O)[nH]1 (centres undefined)	-4.2% (inactive)	-7.45% (inactive)	1.45% (inactive)	-3.15% (inactive)	-37.7% (inactive)	-6.45% (inactive)
O=C1NC(Cc2c[nH]c3ccccc23)C(=O)N2CCCC12 (centres undefined)	-4.85% (inactive)	1% (inactive)	-7% (inactive)	-6.5% (inactive)	-6.3% (inactive)	8.85% (inactive)
CC(=O)CC(C)(C)NC(=S)Nc1ccc(C)cc1	22.6% (inactive)	46.1% (inactive)	15.3% (inactive)	-10.7% (inactive)	99.2% (active)	42.3% (inactive)
O=C(O)C1CCCCC1C(=O)Nc1cccc2ccccc12 (centres undefined)	6.65% (inactive)	-2.8% (inactive)	-4.3% (inactive)	-7.95% (inactive)	24.4% (inactive)	-39.5% (inactive)
CC(CN1CCCCC1)SSC(C)CN1CCCCC1 (centres undefined)	41.8% (inactive)	14.9% (inactive)	27% (inactive)	-29.1% (inactive)	11.5% (inactive)	44.2% (inactive)
NC(=O)C1=CC2C3C=CC2(O)C(=O)OC3O1 (centres undefined)	-15.3% (inactive)	-28.6% (inactive)	-12.6% (inactive)	3.2% (inactive)	-22.9% (inactive)	-11.1% (inactive)
CC1CCOC(c2ccccc2Cl)O1 (centres undefined)	-25% (inactive)	14.1% (inactive)	-4.55% (inactive)	-12.1% (inactive)	-9.3% (inactive)	5% (inactive)
Cc1ccc(NC(=O)NCc2ccncc2)cc1NC(=O)NCc1ccncc1	13% (inactive)	15% (inactive)	20.8% (inactive)	20.2% (inactive)	30.9% (inactive)	24.8% (inactive)
O=NNc1ccc(SSc2ccc(NN=O)cc2)cc1	39.8% (inactive)	9.5% (inactive)	22.9% (inactive)	44.9% (inactive)	8.05% (inactive)	31.1% (inactive)
Nc1c(-c2ncc[nH]2)ncn1CC(O)C(O)C(O)CO (centres undefined)	7.5% (inactive)	19.6% (inactive)	12.3% (inactive)	22.9% (inactive)	3.2% (inactive)	17.9% (inactive)
